Columns and labels:
[1] = system: Botulinum neurotoxin type F light chain protease (Clostridium botulinum); experiment: Botulinum neurotoxin type F light chain protease inhibition, multiplex microsphere flow cytometry, validation set (AID 588459); details: multiplex microsphere protease substrate cleavage assay, at 10 µM, hits give high values
[2] = biological target: Botulinum neurotoxin type A (Clostridium botulinum) (UniProt P0DPI0); experiment: BoNT/A light chain protease inhibitors, biochemical, multiplex microsphere flow cytometry, validation set (AID 588460); details: at 10 µM, hits give high values
[3] = biological target: Lethal factor (Bacillus anthracis) (UniProt P15917); experiment: Lethal factor protease inhibitors, Bacillus anthracis, multiplex microsphere cleavage assay, validation set (AID 588461); details: flow cytometry, at 10 µM, hits give high values

Measured: inhibition

CN(C)[C@@H]1C(=O)C(C(=O)NCN2CCCC2)=C(O)[C@@]2(O)C(=O)C3=C(O)c4c(O)cccc4[C@@](C)(O)C3CC12 (stereo partly drawn)
inactive: [1] -4.8% | [2] -5.7% | [3] -8.3%

CCOc1ccccc1OCCOc1ccc(F)cc1
inactive: [1] 0.7% | [2] -1.2% | [3] 6.2%

COc1ccc2nc(NC(=O)Nc3ccccc3)sc2c1
inactive: [1] -3.1% | [2] -2.6% | [3] -2.7%

C=CCc1cc(Cl)ccc1OCCOCCN(C)C
inactive: [1] -0.1% | [2] -1.3% | [3] -1.2%

O=C(/C=C/c1ccc(F)cc1)NC(=S)N1CCCCC1c1cccnc1 (stereo not drawn)
inactive: [1] 1% | [2] -0.6% | [3] -0.1%

O=C(C1CCCCC1)N1CC(=O)N2CCc3ccccc3C2C1 (stereo not drawn)
inactive: [1] -2.5% | [2] -1.1% | [3] 3.9%

CC(C[N+](C)(C)C)OC(N)=O (stereo not drawn)
inactive: [1] -0.5% | [2] -0.4% | [3] 6.6%

O=C(NC(=S)N1CCCCC1)c1cccnc1
inactive: [1] 1.2% | [2] 1% | [3] -4.6%

Cn1c(=O)c2c(ncn2Cc2ccccc2)n(C)c1=O
inactive: [1] 3.3% | [2] 3% | [3] 7.6%

COc1cccc(N2CC34C=CC(O3)C(C(=O)O)C4C2=O)c1 (stereo not drawn)
inactive: [1] 3.9% | [2] 0.3% | [3] 6%

CC(=O)Nc1ccc(OS(=O)(=O)c2c(C)cc(C)cc2C)cc1
inactive: [1] -3.3% | [2] -1% | [3] -0.9%

COc1cc2c(cc1OC)-c1cc(OCc3ccccc3Cl)nc(=O)n1CC2
inactive: [1] -0.4% | [2] 0.1% | [3] 0.1%

CCOC(=O)N1CCN(Cc2nc(Cc3cccc(F)c3)no2)CC1
inactive: [1] 1.3% | [2] 0% | [3] 3.3%

Nc1ccc2[nH]ncc2c1
inactive: [1] -1.8% | [2] -1.3% | [3] 2.9%

COc1ccc2c(CCNC(=O)c3ccc([N+](=O)[O-])cc3)c[nH]c2c1
inactive: [1] 1.6% | [2] -0.5% | [3] -5%

CC(=O)OCC(=O)[C@@]1(O)[C@H](C)C[C@H]2[C@@H]3CCC4=CC(=O)C=C[C@]4(C)[C@@]3(F)[C@@H](O)C[C@@]21C
inactive: [1] 3% | [2] 0.4% | [3] 6.7%

CCC(C)NCCOc1ccccc1C (stereo not drawn)
inactive: [1] 1.2% | [2] -0.1% | [3] 5.2%

CO/N=C(\C(=O)N[C@@H]1C(=O)N2C(C(=O)O)=C(COC(C)=O)CS[C@H]12)c1csc(N)n1 (stereo in doubt)
inactive: [1] 2.7% | [2] -1.1% | [3] -5.4%

CC1CCCc2sc3ncn(N)c(=N)c3c21 (stereo not drawn)
inactive: [1] 0.9% | [2] 0.3% | [3] -1.1%

O=C(/C=C/c1ccccc1)NCC1(c2ccccc2)CCOCC1
inactive: [1] -1.5% | [2] 0.4% | [3] 3%

CCOC(=O)C1(Cc2cccc(Cl)c2)CCCN(C2CCN(C(C)=O)CC2)C1 (stereo not drawn)
inactive: [1] 9.1% | [2] 0.7% | [3] -5.1%

CC(C)CC(=O)OC1C(N2CCOCC2)c2c(ccc(/C=C/C(=O)N3CCOCC3)c2O)OC1(C)C (stereo not drawn)
inactive: [1] 0.5% | [2] -0.5% | [3] -0.5%

Clc1cc(-c2ccc(/C=N/n3cnnc3)o2)ccc1Br
inactive: [1] -3.6% | [2] -0.3% | [3] 0.9%

C[N+](C)(C)CCCC(=O)c1ccc2c(c1)OCO2
inactive: [1] -4% | [2] -1.8% | [3] -6%

CCc1cc2c(=O)c(-c3ccc4c(c3)OCCO4)coc2c(CN2CCCCC2C)c1O (stereo not drawn)
inactive: [1] 2.5% | [2] 0.3% | [3] -1%

COc1cccc(CN2CCN(C(=O)c3ccc(-c4ccccc4)cc3)CC2)c1
inactive: [1] 3.8% | [2] -0.4% | [3] -3.1%

CCc1cn([C@H]2C[C@H](O)[C@@H](CO)O2)c(=O)[nH]c1=O
inactive: [1] -0.5% | [2] -2.2% | [3] 1.6%

Cc1c(OCC(=O)NC(Cc2c[nH]c3ccc(O)cc23)C(=O)O)ccc2c3c(c(=O)oc12)CCC3 (stereo not drawn)
inactive: [1] 3.2% | [2] -1.1% | [3] 3.7%

CCCC(=O)O[C@]1(C(=O)CO)CC[C@H]2[C@@H]3CCC4=CC(=O)CC[C@]4(C)[C@H]3[C@@H](O)C[C@@]21C
inactive: [1] 5.1% | [2] 0.1% | [3] -0.6%

O=C(O)c1ccc(N2C(=O)/C(=C\c3ccccc3)N=C2c2ccccc2)cc1
inactive: [1] 1% | [2] -1.6% | [3] 4.4%

Cn1nnnc1SCC1=C(C(=O)O)N2C(=O)[C@@H](NC(=O)[C@H](O)c3ccccc3)[C@H]2SC1
inactive: [1] 1% | [2] 0.9% | [3] 1.9%

O=C(CS(=O)(=O)Cc1ccccc1)NCc1ccc2c(c1)OCO2
inactive: [1] 1.6% | [2] 0.1% | [3] -6.5%

COC(=O)c1ccccc1NC(=O)c1ccc(COc2ccc3c(c2)CCC3)cc1
inactive: [1] 2.7% | [2] -0.5% | [3] 2%

CCc1cc(=O)oc2cc(OCC=C(C)C)ccc12
inactive: [1] 2% | [2] 0.5% | [3] 0.2%

CC(=O)OC[C@H]1O[C@@H](Sc2cccc3cccnc23)[C@H](OC(C)=O)[C@@H](OC(C)=O)[C@H]1OC(C)=O
inactive: [1] -3.9% | [2] -0.4% | [3] 0.7%

CC(C)C(=O)Nc1c(O)c2ccccc2[nH]c1=O
inactive: [1] 3.5% | [2] -0.8% | [3] 1.1%

COc1cc(OC)c(C(=O)CCCN2CCCC2)c(OC)c1
inactive: [1] 2.9% | [2] -0.9% | [3] -2.6%

COc1ccc(S(=O)(=O)N2CCN(C(=O)COc3ccc4c(C)cc(=O)oc4c3)CC2)cc1
inactive: [1] 2.4% | [2] 0.1% | [3] -0.8%

NS(=O)(=O)c1cc2c(cc1C(F)(F)F)NCNS2(=O)=O
inactive: [1] 0.5% | [2] -0.4% | [3] 5.4%

COc1cc(C2Nc3ccccc3NC3=C2C(=O)CC(c2ccc(OC)c(OC)c2)C3)ccc1O (stereo not drawn)
inactive: [1] -5.5% | [2] -0.9% | [3] 0%

COc1ccc(OC)c(C(=O)c2coc3ccc(O)cc23)c1
inactive: [1] -0.5% | [2] -1.6% | [3] 7%

OC[C@H]1O[C@@H](n2cnc3c(NC4CCCC4)ncnc32)[C@H](O)[C@@H]1O
inactive: [1] -1.4% | [2] 0.2% | [3] -6.9%

CC1=C(/C=C/C(C)=C/C=C/C(C)=C/C(=O)O)C(C)(C)CCC1
inactive: [1] 0.8% | [2] -0.1% | [3] 0.4%

COc1cc(OC)cc(C(C)=O)c1
inactive: [1] -1.9% | [2] -1.3% | [3] -0.1%

CCC(=O)O[C@]1(C(=O)CCl)[C@@H](C)C[C@H]2[C@@H]3CCC4=CC(=O)C=C[C@]4(C)[C@@]3(F)[C@@H](O)C[C@@]21C
inactive: [1] -0.5% | [2] -1.2% | [3] -3.4%

CC(C)(Oc1ccc(CCNC(=O)c2ccc(Cl)cc2)cc1)C(=O)O
inactive: [1] -1.2% | [2] 0.1% | [3] 8.7%

COc1ccc(C(=O)Nc2cccc3cccnc23)cc1OC
inactive: [1] -2.2% | [2] -2.2% | [3] -4.6%

COc1ccc(CCn2c(C)cc3c(c2=O)C(c2ccncc2)C(C#N)=C(N)O3)cc1OC (stereo not drawn)
inactive: [1] -1.2% | [2] -0.6% | [3] -6.7%

COC(=O)c1ccccc1NC(=O)NCc1ccccc1
inactive: [1] 2.7% | [2] 0.1% | [3] 0.8%

CN1CCN(CCCN2c3ccccc3Sc3ccc(C(F)(F)F)cc32)CC1
inactive: [1] 0.3% | [2] -0.5% | [3] -3.1%

O=c1n(CCCN2CCN(c3cccc(Cl)c3)CC2)nc2ccccn12
inactive: [1] -5.2% | [2] -0.2% | [3] -1.3%

CC(C)c1ccc(OCc2ccc(C(=O)O)o2)cc1
inactive: [1] 0.6% | [2] -0.2% | [3] 2.5%

COc1cc(NC(=O)COc2ccccc2)c(OC)cc1NC(C)=O
inactive: [1] -2.2% | [2] 1.2% | [3] -8.3%

CSc1ccc2c(c1)N(CCC1CCCCN1C)c1ccccc1S2 (stereo not drawn)
inactive: [1] -0.1% | [2] -0.8% | [3] -7%

COc1ccc(Cc2noc(CN(C)CC3(N4CCOCC4)CCCCC3)n2)cc1OC
inactive: [1] 7.7% | [2] 4.3% | [3] -0.4%

NS(=O)(=O)c1cc(C2(O)NC(=O)c3ccccc32)ccc1Cl (stereo not drawn)
inactive: [1] -0.2% | [2] -1.6% | [3] -7.1%

CCc1c(C)c2ccc(OCC(=O)OC(C)C)c(C)c2oc1=O
inactive: [1] -1.9% | [2] -0.4% | [3] -1.3%

CN1CCCC(OC(=O)c2ccc3c(c2)OCCO3)C1 (stereo not drawn)
inactive: [1] 1% | [2] 0.8% | [3] -2.2%

CC(C)Cc1nc(NCCN2CCOCC2)c(C#N)c2c1COC(C)(C)C2
inactive: [1] -1.6% | [2] -0.8% | [3] -3%

C#CCN1C(=O)C(O)(c2c(C)[nH]c3ccccc23)c2ccccc21 (stereo not drawn)
inactive: [1] 0.4% | [2] 0.5% | [3] -3.2%

COc1ccc2[nH]c3c(c2c1)CCn1c-3nc2ccccc2c1=O
inactive: [1] 7% | [2] 2.2% | [3] 4.4%

— PubChem BioAssay
